# Test results taken from the supplement of paper PMC8728848.
# The full list was thinned out, with the strongest signals kept by preference.
# B1: PfulAvr4 (Pseudocercospora fuligena) (protein)
# chain: HHHHHHDYKDDDDKTYVQDKTPAFVCPAADIKTTKCLGPKDCLYPSPKTCNGYIQCSPADDSYLTGIIHEMPCPSGLLWNDNKKWCDWPENTTCGLVKSAGATEVDATKQGPTPGKYHG
# Key:
# Test in all cases: glycan array binding signal (z-score within array); higher = stronger binding
# Details in all cases: glycan notation: IUPAC condensed, linker removed
# [1] = biological target: Fuc(a1-2)Gal(b1-3)GalNAc(b1-3)Gal
# Summary of the method: (§1)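 From the Consortium for Functional Glycomics database, 3228 arrays were curated, keeping only those whose protein sequence was available. Binding is given as a within-array Z-score averaged across arrays sharing a protein sequence and across linkers. Negative Z-scores can be read as non-binding.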
# [2] = biological target: Fuc(a1-2)Gal(b1-3)[Fuc(a1-4)]GlcNAc(b1-2)Man(a1-3)[Fuc(a1-2)Gal(b1-3)[Fuc(a1-4)]GlcNAc(b1-2)Man(a1-3)]Man(b1-4)GlcNAc(b1-4)GlcNAc
# Summary of the method: as §1
# [3] = biological target: Fuc(a1-2)Gal(b1-3)[Fuc(a1-4)]GlcNAc(b1-3)[Gal(b1-4)GlcNAc(b1-6)]Gal(b1-4)Glc
# Summary of the method: as §1
# [4] = biological target: Fuc(a1-2)Gal(b1-4)GlcNAc(b1-3)[Fuc(a1-3)[Gal(b1-4)]GlcNAc(b1-6)]Gal(b1-4)Glc
# Summary of the method: as §1
# [5] = biological target: Fuc(a1-2)Gal(b1-4)[Fuc(a1-3)]GlcNAc
# Summary of the method: as §1
# [6] = biological target: Fuc(a1-2)Gal(b1-4)[Fuc(a1-3)]GlcNAc(b1-2)[Fuc(a1-2)Gal(b1-4)[Fuc(a1-3)]GlcNAc(b1-4)]Man(a1-3)[Fuc(a1-2)Gal(b1-4)[Fuc(a1-3)]GlcNAc(b1-2)Man(a1-6)]Man(b1-4)GlcNAc(b1-4)GlcNAc
# Summary of the method: as §1
# [7] = biological target: Fuc(a1-2)[Gal(a1-3)]Gal(b1-3)GlcNAc(b1-2)Man(a1-3)[Fuc(a1-2)[Gal(a1-3)]Gal(b1-3)GlcNAc(b1-2)Man(a1-6)]Man(b1-4)GlcNAc(b1-4)GlcNAc
# Summary of the method: as §1
# [8] = biological target: Fuc(a1-2)[Gal(a1-3)]Gal(b1-4)GlcNAc(b1-6)GalNAc
# Summary of the method: as §1
# [9] = biological target: Fuc(a1-2)[GalNAc(a1-3)]Gal
# Summary of the method: as §1
# [10] = biological target: Fuc(a1-2)[GalNAc(a1-3)]Gal(b1-3)GalNAc(a1-3)[Fuc(a1-2)]Gal(b1-4)GlcNAc
# Summary of the method: as §1
# [11] = biological target: Fuc(a1-2)[GalNAc(a1-3)]Gal(b1-3)GlcNAc(b1-3)GalNAc
# Summary of the method: as §1
# [12] = biological target: Fuc(a1-2)[GalNAc(a1-3)]Gal(b1-4)GlcNAc
# Summary of the method: as §1
# [13] = biological target: Fuc(a1-2)[GalNAc(a1-3)]Gal(b1-4)GlcNAc(b1-3)[Fuc(a1-2)[GalNAc(a1-3)]Gal(b1-4)GlcNAc(b1-6)]GalNAc
# Summary of the method: as §1
# [14] = biological target: Fuc(a1-2)[GalNAc(a1-3)]Gal(b1-4)GlcNAc(b1-6)GalNAc
# Summary of the method: as §1
# [15] = biological target: Fuc(a1-2)[GalNAc(a1-4)]Gal(b1-4)GlcNAc
# Summary of the method: as §1
# Gal(a1-3)Gal(b1-4)GlcNAc = biological target: Gal(a1-3)Gal(b1-4)GlcNAc
# Summary of the method: as §1
# Gal(b1-2)Gal = biological target: Gal(b1-2)Gal
# Summary of the method: as §1
# [16] = biological target: Gal(b1-3)GalNAc(b1-3)Gal(a1-4)Gal(b1-4)Glc
# Summary of the method: as §1
# [17] = biological target: Gal(b1-3)GlcNAc(b1-2)Man(a1-3)[GlcNAc(b1-4)][Gal(b1-3)GlcNAc(b1-2)Man(a1-6)]Man(b1-4)GlcNAc(b1-4)GlcNAc
# Summary of the method: as §1
# [18] = biological target: Gal(b1-3)GlcNAc(b1-3)GalNAc
# Summary of the method: as §1
# [19] = biological target: Gal(b1-3)[Fuc(a1-4)]GlcNAc(b1-2)Man(a1-3)[Gal(b1-3)[Fuc(a1-4)]GlcNAc(b1-2)Man(a1-6)]Man(b1-4)GlcNAc(b1-4)[Fuc(a1-6)]GlcNAc
# Summary of the method: as §1
# [20] = biological target: Gal(b1-3)[Neu5Ac(a2-6)]GalNAc
# Summary of the method: as §1
# [21] = biological target: Gal(b1-4)GalNAc(b1-3)[Fuc(a1-2)]Gal(b1-4)GlcNAc
# Summary of the method: as §1
# [22] = biological target: Gal(b1-4)GlcNAc(b1-2)Man(a1-3)[Man(a1-6)]Man(b1-4)GlcNAc(b1-4)GlcNAc
# Summary of the method: as §1
# [23] = biological target: Gal(b1-4)GlcNAc(b1-2)Man(a1-6)[GlcNAc(b1-2)Man(a1-3)]Man(b1-4)GlcNAc(b1-4)GlcNAc
# Summary of the method: as §1
# [24] = biological target: Gal(b1-4)GlcNAc(b1-3)Gal(b1-3)GlcNAc
# Summary of the method: as §1
# [25] = biological target: Gal(b1-4)GlcNAc(b1-3)Gal(b1-4)GlcNAc(b1-2)[Gal(b1-4)GlcNAc(b1-3)Gal(b1-4)GlcNAc(b1-6)]Man(a1-6)[Gal(b1-4)GlcNAc(b1-3)Gal(b1-4)GlcNAc(b1-2)Man(a1-3)]Man(b1-4)GlcNAc(b1-4)GlcNAc
# Summary of the method: as §1
# [26] = biological target: Gal(b1-4)GlcNAc(b1-3)Gal(b1-4)GlcNAc(b1-2)[Gal(b1-4)GlcNAc(b1-3)Gal(b1-4)GlcNAc(b1-6)]Man(a1-6)[Gal(b1-4)GlcNAc(b1-3)Gal(b1-4)GlcNAc(b1-2)Man(a1-3)]Man(b1-4)GlcNAc(b1-4)[Fuc(a1-6)]GlcNAc
# Summary of the method: as §1
# [27] = biological target: Gal(b1-4)GlcNAc(b1-3)Gal(b1-4)GlcNAc(b1-3)Gal(b1-4)GlcNAc(b1-3)Gal(b1-4)GlcNAc(b1-3)Gal(b1-4)GlcNAc(b1-2)Man(a1-3)[Gal(b1-4)GlcNAc(b1-3)Gal(b1-4)GlcNAc(b1-3)Gal(b1-4)GlcNAc(b1-3)Gal(b1-4)GlcNAc(b1-3)Gal(b1-4)GlcNAc(b1-2)Man(a1-6)]Man(b1-4)GlcNAc(b1-4)[Fuc(a1-6)]GlcNAc
# Summary of the method: as §1
binder,measurement,setting,value
B1,glycan array binding signal (z-score),[1],-0.098
same,glycan array binding signal (z-score),[2],1.42
same,glycan array binding signal (z-score),[3],-0.112
same,glycan array binding signal (z-score),[4],-0.102
same,glycan array binding signal (z-score),[5],-0.091
same,glycan array binding signal (z-score),[6],0.683
same,glycan array binding signal (z-score),[7],-0.05
same,glycan array binding signal (z-score),[8],-0.112
same,glycan array binding signal (z-score),[9],-0.132
same,glycan array binding signal (z-score),[10],1.31
same,glycan array binding signal (z-score),[11],-0.06
same,glycan array binding signal (z-score),[12],-0.151
same,glycan array binding signal (z-score),[13],-0.133
same,glycan array binding signal (z-score),[14],-0.129
same,glycan array binding signal (z-score),[15],-0.135
same,glycan array binding signal (z-score),Gal(a1-3)Gal(b1-4)GlcNAc,-0.07
same,glycan array binding signal (z-score),Gal(b1-2)Gal,-0.01
same,glycan array binding signal (z-score),[16],-0.044
same,glycan array binding signal (z-score),[17],0.682
same,glycan array binding signal (z-score),[18],-0.105
same,glycan array binding signal (z-score),[19],0.612
same,glycan array binding signal (z-score),[20],0.215
same,glycan array binding signal (z-score),[21],-0.141
same,glycan array binding signal (z-score),[22],1.71
same,glycan array binding signal (z-score),[23],-0.136
same,glycan array binding signal (z-score),[24],-0.04
same,glycan array binding signal (z-score),[25],1.38
same,glycan array binding signal (z-score),[26],-0.13
same,glycan array binding signal (z-score),[27],0.048
